From PubChem BioAssay
In the library only some 3% were active in any assay of this set; here they are far more common.
Nrf2 block: Nrf2 qHTS screen for inhibitors | A549 ARE-Fluc reporter, luciferase luminescence, 18-24 h | Potency, µM (highest dose often 46 µM), for the others: at the top dose activity change, negative = inhibition, usual class: inhibitors | hit rate 2.1% among 360,000 | AID 504444, 2011; note: % is set by controls: 0 for no effect and ±100 for the full control effect; nearly all actives have a fitted effect of over 60% in size
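In this cell-based qHTS, ARE-driven firefly luciferase in A549 cells reports Nrf2 activity; the luminescent signal after BugLite lysis is the measured value, with a prior CellTiter-Fluor read for cell health.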
Nrf2 ARE act: qHTS of Nrf2 Activators; AREc32 ARE-luciferase reporter (MCF7-derived line), luminescence, 24 h; Potency, µM (top dose mostly 46.1 µM), for the others: at the highest dose activation, hits mostly activators; hit rate 0.31% among 410,000; note: % of control where 0% means no effect; nearly all actives have a fitted effect of over 65% in size
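Luciferase luminescence (Steady-Glo, 30 min at room temperature) served as the read-out of ARE activation in AREc32 cells treated with compounds for 24 hr at 37 deg C.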
A549 viability: Nrf2 qHTS screen for inhibitors: counterscreen for cytotoxicity; hit rate 0.16% among 390,000; AID 504648, 2011; Potency, µM (series often up to 46 µM), without a hit: top-dose activity change, negative = cytotoxicity, usual class: inhibitors; A549 ARE-Fluc cells, CellTiter-Fluor viability, 18-24 h; note: % is set by controls: 0 for no effect and ±100 for the full control effect
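A549 ARE_Fluc cells in 5% FBS OPTI-MEM were exposed to compounds in concentration-response for 18-24 h at 37 deg C. Viability was read by CellTiter-Fluor fluorescence (Ex 405/Em 525) after 30 min, before the luciferase read.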
GALK inh: qHTS Assay for Inhibitors of Human Galactokinase (GALK); Purified GALK, Kinase-Glo residual ATP luminescence; Potency, µM (series often up to 57.5 µM), inactives show at the top dose activity change, negative = inhibition, actives largely listed as inhibitors; P51570; hit rate 0.007% among 270,000; note: % is set by controls: 0 for no effect and ±100 for the full control effect
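Compounds were pin-transferred into ATP buffer (35 uM final), then GALK plus galactose (5 nM, 100 uM final) was added. After 1 h at room temperature, Kinase-Glo Plus was added and luminescence read after 10 min.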
TrxR1 substrate: qHTS Assay for Substrates of Mammalian Selenoprotein Thioredoxin Reductase 1 (TrxR1): qHTS. AID 588456, 2011. purified TrxR1 substrate turnover, NADPH consumption readout. hit rate 0.01% among 390,000. Thioredoxin reductase 1, cytoplasmic (Rattus norvegicus), O89049. Potency, µM (doses to about 114 µM), without a hit: top-dose activity change, negative = substrate turnover; note: % is set by controls: 0 for no effect and ±100 for the full control effect; nearly all actives have a fitted effect of over 50% in size
Target sequence (O89049 whole entry, looked up): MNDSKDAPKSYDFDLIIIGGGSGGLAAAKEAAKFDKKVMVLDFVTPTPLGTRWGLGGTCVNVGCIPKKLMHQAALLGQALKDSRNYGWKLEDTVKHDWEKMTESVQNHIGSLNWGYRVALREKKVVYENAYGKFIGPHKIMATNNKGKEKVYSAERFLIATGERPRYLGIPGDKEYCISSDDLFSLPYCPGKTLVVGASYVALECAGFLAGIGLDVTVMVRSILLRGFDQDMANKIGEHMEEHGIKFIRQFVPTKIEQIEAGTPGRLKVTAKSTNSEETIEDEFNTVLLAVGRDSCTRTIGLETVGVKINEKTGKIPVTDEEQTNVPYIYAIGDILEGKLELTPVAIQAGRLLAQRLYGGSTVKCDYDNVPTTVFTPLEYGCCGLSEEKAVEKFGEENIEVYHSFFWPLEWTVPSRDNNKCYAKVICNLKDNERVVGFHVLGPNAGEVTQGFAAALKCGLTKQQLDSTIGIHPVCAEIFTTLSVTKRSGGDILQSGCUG
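Rat TrxR1, dispensed at 90 nM, was prereduced with 400 uM NADPH (final) for 5 min at ~22 deg C, then incubated with compound 15 min before 400 uM selenite. A first-read NADPH fluorescence drop versus no-compound background flagged substrates.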
rTrxR1 inhibitor: qHTS Assay for Inhibitors of Mammalian Selenoprotein Thioredoxin Reductase 1 (TrxR1): qHTS; recombinant rTrxR1, NADPH fluorescence consumption, selenite substrate; Potency, µM (doses to about 114 µM), for the others: at the top dose activity change, negative = inhibition, actives largely listed as inhibitors; hit rate 1% among 390,000; note: % is set by controls: 0 for no effect and ±100 for the full control effect; nearly all actives have a fitted effect of over 65% in size
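Rat TrxR1 (90 nM in the dispensed reagent) was pre-reduced with 400 uM NADPH for 5 min at room temperature, then incubated with compound for 15 min. After 400 uM selenite was added, NADPH fluorescence (Ex 340/Em 450 nm) was followed for 8 min.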
* hit, by the source's call; ? = inconclusive; · = no result shown; [ ] = another dose, or the depositor's remark. Calls come from the whole dose curve; as a rule, active = well fitted curve in the direction sought with a large enough effect; inconclusive = small, poorly fitted or top-dose-only effect, or another doubt; inactive = no such curve, though single readings can be large; an effect the other way counts as inactive or inconclusive. Potency is the fitted concentration of half-maximal effect.

SMILES	Nrf2 block	Nrf2 ARE act	A549 viability	GALK inh	TrxR1 substrate	rTrxR1 inhibitor
COc1ccccc1Oc1ncnc2sccc12	-13%	4%	-2%	1%	-3%[57.1 µM]	-4%[57.1 µM]
COc1ccc(-c2noc(N3CCC(C(=O)NC(C)c4ccccc4)CC3)n2)cc1 (configuration not stated)	23µM*	0%	-20%	·	-1%[57.1 µM]	2%[57.1 µM]
Cc1ccc(Cl)cc1N1CCN(C(=O)c2cnc(N3CCOCC3)c3ccccc23)CC1	·	-4%	-19%	·	-3%[57.1 µM]	9%[57.1 µM]
Cc1ccc(S(=O)(=O)Cc2ccc(C(=O)N3CCc4ccccc4C3)o2)cc1	-19%	-1%	-4%	-1%	-7%	71µM*
COc1ccc(C(=O)CCN2CCN(c3ccc(OC)cc3)CC2)cc1	-2%	?	2%	·	-5%[57.1 µM]	2.8µM*
Cc1c(Cl)cccc1N1CC(c2nc3ccccc3n2Cc2ccccc2F)CC1=O (configuration not stated)	?	0%	-13%	·	10%[11.4 µM]	18%
NC(=O)c1cc[n+](CC2=C(C(=O)O)N3C(=O)[C@@H](NC(=O)[C@@H](c4ccccc4)S(=O)(=O)[O-])[C@H]3SC2)cc1	·	·	·	·	13%[57.1 µM]	45µM*
O=C(Nc1cccc(NC(=O)c2cccs2)c1)c1ccc([N+](=O)[O-])o1	16%	?	-10%	5%	-8%	-20%
CCOc1ccc(OCC)c(NC(=O)CSc2nc3c(c(=O)n(C)c(=O)n3C)n2C(C)C)c1	16µM*	4%	-9%	2%	-9%	5%
COc1ccc(CCn2c(=S)[nH]c(=O)c3cccnc32)cc1OC	·	·	·	·	-4%	-16%
COC(=O)C1=C(O)/C(=C\c2cc(C)n(-c3ccccc3C)c2C)N=C1C	?	1%	-15%	2%	-7%	-26%
CCCN(CCC)Cc1c(C(=O)N/N=C/c2cccs2)nnn1-c1nonc1N	4%	7%	5%	2%	57%	33%
Cc1ccc2nc(N3CCN(Cc4nnnn4C4CCCC4)CC3)c(C#N)cc2c1	23µM*	-1%	1%	-1%	16%	17%
Cc1cc(C(F)F)n2ncc(C(=O)N3CCc4ccccc4C3)c2n1	·	-1%	-5%	0%	5%[57.1 µM]	8%[57.1 µM]
Cc1ccc(N(CN2C(=O)C3CC=CCC3C2=O)C(=O)c2ccco2)cc1Cl (configuration not stated)	4%	0%	0%	3%	6%	14µM*
Cc1ccccc1CSc1cn(CC(=O)N2CCCCC2)c2ccccc12	?	0%	-14%	·	1%	15%
CC1Cc2ccccc2C[N+]1(C)CC(=O)c1ccc(I)cc1 (configuration not stated)	·	·	·	·	-3%	-8%
Cc1ccc(NC(=O)CN2CCCN(S(=O)(=O)c3ccc(Br)s3)CC2)cc1	?	3%	2%	1%	-9%	71µM*
O=C(Nc1sc2c(c1C(=O)O)CCCC2)c1ccc(Cl)cc1	6.5µM*	0%	?	-9%	-13%	1%
O=[N+]([O-])c1ccc(N2CCN(C(=S)NCc3ccc(Cl)cc3)CC2)cc1	16µM*	0%	?	2%	-12%	-1%[57.1 µM]
CC(C)(C)c1ccc(OCC(=O)NCc2ccco2)c(Br)c1	19%	14%	-6%	-3%	-2%	11µM*
CC(=O)N1CCc2cc(S(=O)(=O)Nc3ccc(C)c(C)c3)ccc21	15µM*	·	-5%	·	·	·
S=C(Nc1ccccc1Cl)N(Cc1ccccc1)Cc1ccccn1	21µM*	0%	-10%	-1%	3%[57.1 µM]	-7%[57.1 µM]
Cc1cc(F)ccc1NC(=O)CCS(=O)(=O)c1cc2c3c(c1)CCN3C(=O)CC2	?	-1%	0%	·	3%[57.1 µM]	12%[57.1 µM]
CCc1ccccc1S(=O)(=O)Cc1ccc(C(=O)NCc2ccc(Cl)cc2)o1	?	5%	-1%	·	-5%	-17%
